Screens deposited in PubChem by National Center for Advancing Translational Sciences (NCATS).
A selection: hits, their analogues and other compounds. The true share with any hit is near 9.9%.
IL-1B inflam inh: inhibitors of inflammasome signaling (IL-1 beta secretion); actives 4.7% (n = 360,000); AID 743279; activity change, % at 57.5 µM; THP-1 LPS/ATP IL-1B secretion, AlphaLISA, 16 h; active compounds read low; in the data active means activity change below about -50%; inconclusive means mostly about -30% to -49%; further: on the % scale 0 is the no-effect control and ±100 the full control effect
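THP-1 cells pretreated 1 hr with compounds (up to 57.5 uM final), then stimulated with LPS (250 ng/mL final) plus ATP (1.25 mM final); secreted IL-1B measured by AlphaLISA after 16 hr, decreased signal indicating inhibition.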
KB-V1 cytotox: kills drug-selected multidrug resistant KB-V1 cells. KB-V1 MDR cells viability, CellTiter-Glo, 72 h. Potency, µM (titrated, usually from 46.1 µM), hits mostly cytotoxic. actives 3.4% (n = 400,000). AID 1347076; further: potency means the concentration at half of the fitted maximal effect; on the % scale 0 is the no-effect control and ±100 the full control effect; nearly all actives have a fitted effect of over 60% in size
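Readout: CellTiter-Glo luminescence, 10 min after addition. Cells: KB-V1 MDR subline, 72 h at 37 degrees C with compound. Analysis: corrected, normalized data fitted to concentration-effect curves.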
MCF10A rereplic: induces DNA re-replication in MCF 10a normal breast cells. MCF 10A DNA re-replication, Hoechst nuclear intensity, 48 h. Potency, µM (top dose mostly 46.1 µM), without a hit: top-dose activity, positive = re-replication, actives largely listed as activators. actives 2.9% (n = 350,000). AID 624296; further: potency means the concentration at half of the fitted maximal effect; % of control where 0% means no effect; nearly all actives have a fitted effect of over 50% in size
KB-3-1 cytotox: kills parental KB-3-1 adenocarcinoma cells. KB-3-1 viability, CellTiter-Glo ATP luminescence, 72 h. Potency, µM (top dose mostly 46.1 µM), actives largely listed as cytotoxic. actives 1.4% (n = 400,000). AID 1347075; further: potency means the concentration at half of the fitted maximal effect; on the % scale 0 is the no-effect control and ±100 the full control effect; nearly all actives have a fitted effect of over 60% in size
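Parental KB-3-1 viability, qHTS format: 72 h compound exposure, 37 °C; CellTiter-Glo; media-only wells and DMSO plates as controls; concentration-effect fits on corrected data.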
SW480 rerep: inducers of DNA re-replication in SW480 colon cancer cells; AID 624297; Potency, µM (top dose mostly 46.1 µM), for the others: at the highest dose re-replication activation, most hits filed as activators; actives 1.8% (n = 340,000); SW480 DNA re-replication, Hoechst DNA content imaging, 48 h; further: potency means the concentration at half of the fitted maximal effect; % of control where 0% means no effect; nearly all actives have a fitted effect of over 55% in size
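250 cells/well; 23 nL cpd via pin tool; 48 hr, 37 C, 5% CO2; Hoechst 40 min; imager read of total nuclear intensity, ex 405/em 500-530 nm.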
Numbers without * were called inactive; [ ] = another dose, or the depositor's remark. Unless noted, the call rests on the fitted dose curve; in most records, active means well fitted curve in the direction sought with a large enough effect; inconclusive means small, poorly fitted or top-dose-only effect, or another doubt; inactive means no such curve, though single readings can be large; an effect the other way counts as inactive or inconclusive.

Screening Cc1cc(C)n(Cc2ccc(NC(=O)c3nn(C)cc3[N+](=O)[O-])cc2)n1 returned IL-1B inflam inh -62.7*, KB-V1 cytotox inconclusive, MCF10A rereplic 2.31µM*, KB-3-1 cytotox inactive and SW480 rerep 2.91µM*.
Screening CCC(CC)CN1CCN=C1Nc1ccccc1 returned IL-1B inflam inh 15.0, KB-V1 cytotox inactive, MCF10A rereplic 3.1%, KB-3-1 cytotox inactive and SW480 rerep 7.0%[9.22 µM].
Cc1ccc(S(=O)(=O)N2CCCCC2CCNC(=O)C(=O)NCc2ccccc2C)cc1 (centres undefined) was read as IL-1B inflam inh -6.8, KB-V1 cytotox 9.2µM*, MCF10A rereplic inconclusive, KB-3-1 cytotox inconclusive and SW480 rerep 20.6µM*.
COc1cccc(NC(=O)C2CCCN(c3ncnc4onc(-c5ccc(F)cc5)c34)C2)c1 (centres undefined) was read as KB-V1 cytotox inactive and KB-3-1 cytotox inactive.
O=C(c1cc(N2C(=O)C3C4CCC(C4)C3C2=O)ccc1Cl)N1CCN(c2ccccc2F)CC1 (centres undefined) was read as IL-1B inflam inh 8.6, KB-V1 cytotox 4.11µM*, MCF10A rereplic 0.5%, KB-3-1 cytotox inconclusive and SW480 rerep inconclusive.
Cc1cccc(NC(=O)c2ccc3snnc3c2)c1 was read as KB-V1 cytotox inconclusive and KB-3-1 cytotox inactive.
Screening COc1ccc(NC(=O)Nc2nnc(-c3cccs3)s2)cc1 returned IL-1B inflam inh 28.0, KB-V1 cytotox inactive, MCF10A rereplic -0.4%, KB-3-1 cytotox inactive and SW480 rerep -3.7%.
`O=C(Nc1ccccc1)C1=C[C@@H](c2csc3ccccc23)C[C@@H](OCc2ccc(CO)cc2)O1` gave IL-1B inflam inh 3.7, KB-V1 cytotox inconclusive, MCF10A rereplic inconclusive, KB-3-1 cytotox inconclusive and SW480 rerep inconclusive.
O=C1Nc2ccccc2Nc2ccc([N+](=O)[O-])cc21 was read as IL-1B inflam inh 18.2, KB-V1 cytotox inactive, MCF10A rereplic 4.0%, KB-3-1 cytotox inactive and SW480 rerep inconclusive.
Screening Cc1ccc(Cn2ccc(NC(=O)c3noc4c3CCCC4)n2)cc1 returned IL-1B inflam inh -20.4, KB-V1 cytotox inactive, MCF10A rereplic -9.4%, KB-3-1 cytotox inactive and SW480 rerep 2.7%.
COc1ccc(/C(C)=N/NC(=S)NCCc2ccccc2)c(O)c1 was read as IL-1B inflam inh 50.6, KB-V1 cytotox inactive, MCF10A rereplic inconclusive, KB-3-1 cytotox inactive and SW480 rerep 10.6%.
For CCOC(=O)c1cc2c(ccn2C)n1CC(=O)N(Cc1ccccc1)c1ccccc1 the results were IL-1B inflam inh -72.1*, KB-V1 cytotox inconclusive, MCF10A rereplic inconclusive, KB-3-1 cytotox inconclusive and SW480 rerep inconclusive.
`O=C(Nc1ccccc1-c1ccccc1)c1ccc(Cl)c([N+](=O)[O-])c1` gave IL-1B inflam inh -100.3*, KB-V1 cytotox inactive, MCF10A rereplic 9.2µM*, KB-3-1 cytotox 16.4µM* and SW480 rerep -3.5%.
`Cn1c(NCCN2CCCC2)nc2cc(-c3ccsc3)sc2c1=O` gave IL-1B inflam inh -63.3*, KB-V1 cytotox inactive and KB-3-1 cytotox inconclusive.
Screening COC(=O)N1[C@H](C)C=C[C@]1(Cc1ccccc1)C(=O)OC returned IL-1B inflam inh -3.1, KB-V1 cytotox inconclusive, MCF10A rereplic -4.7%, KB-3-1 cytotox inactive and SW480 rerep -3.2%.
`CCc1nnc(NC(=O)C2CCN(c3nccc(C)n3)CC2)s1` gave IL-1B inflam inh 19.8, KB-V1 cytotox 16.4µM*, MCF10A rereplic -0.9%, KB-3-1 cytotox inactive and SW480 rerep -5.3%.
`CC(OC(=O)c1ccccc1Nc1ccc(SC(F)F)cc1)C(N)=O` (centres undefined) gave IL-1B inflam inh -74.6*, KB-V1 cytotox inconclusive, MCF10A rereplic inconclusive, KB-3-1 cytotox inactive and SW480 rerep 2.9%.
Screening COC(=O)[C@@]1(C(C)C)N=C(c2cc(OC)c(OC)c(OC)c2)[C@]2(O1)C(=O)N(Cc1ccc(OC)cc1)c1ccc(Br)cc12 returned IL-1B inflam inh 0.0, KB-V1 cytotox inactive and KB-3-1 cytotox inactive.
Screening Cc1cc(N(C)C)c(C#N)c(NCc2ccccc2)n1 returned IL-1B inflam inh -17.1, KB-V1 cytotox inactive, MCF10A rereplic 9.8%, KB-3-1 cytotox inactive and SW480 rerep -0.8%.
`NC1(C(=O)O)CSSC1` gave IL-1B inflam inh -77.2*, KB-V1 cytotox 6.51µM*, MCF10A rereplic 10.3µM*, KB-3-1 cytotox inconclusive and SW480 rerep inconclusive.
For COc1cccc2c(N/N=C/c3ccccc3)cc(C)nc12 the results were IL-1B inflam inh 8.4, KB-V1 cytotox inactive, MCF10A rereplic 3.8%, KB-3-1 cytotox inactive and SW480 rerep -14.4%.
Screening N#CCC(=O)Nc1ccc(C(=O)N2CCN(c3ccccn3)CC2)cc1 returned IL-1B inflam inh 12.8, KB-V1 cytotox inactive, MCF10A rereplic -35.0%, KB-3-1 cytotox inactive and SW480 rerep -2.6%.
For COc1cccc(/C=N/NC(=O)c2cc(-c3cccn3C)n[nH]2)c1O the results were IL-1B inflam inh 80.5, KB-V1 cytotox inactive, MCF10A rereplic 28.0%, KB-3-1 cytotox inconclusive and SW480 rerep inconclusive.
For CC(/C=C/c1ccc(N(C)C)cc1)=N/N=C1/NC(=O)CC(C(=O)Nc2ccc(Cl)cc2)S1 (centres undefined) the results were IL-1B inflam inh -5.9, KB-V1 cytotox inactive, MCF10A rereplic 6.51µM*, KB-3-1 cytotox inactive and SW480 rerep 20.6µM*.
CCCCOc1ccc(OCCSc2nc3ccccc3n2CC(=O)O)cc1 was read as IL-1B inflam inh 11.5, KB-V1 cytotox inactive, MCF10A rereplic 3.6%, KB-3-1 cytotox inactive and SW480 rerep 4.0%.
For CCC(=O)N(C)C[C@H]1Oc2ncc(C#Cc3ccncc3)cc2C(=O)N([C@@H](C)CO)C[C@@H]1C the results were IL-1B inflam inh 12.3, KB-V1 cytotox inactive and KB-3-1 cytotox inactive.
Screening CC(C)C[C@H]1CN=C(Nc2ccccc2)N1CC1CCC(C(C)(C)C)CC1 (some centres undefined) returned IL-1B inflam inh -87.3*, KB-V1 cytotox inconclusive, MCF10A rereplic inconclusive, KB-3-1 cytotox inactive and SW480 rerep -2.2%[9.22 µM].
`Cc1ccc(Cn2ccc(NC(=O)c3nn(C)cc3[N+](=O)[O-])n2)cc1` gave IL-1B inflam inh -100.6*, KB-V1 cytotox 10.3µM*, MCF10A rereplic 13µM*, KB-3-1 cytotox inconclusive and SW480 rerep 11.6µM*.
O=C1N/C(=C/c2ccc(N3CCOCC3)o2)C(=O)N1c1ccccc1 was read as IL-1B inflam inh -103.7*, KB-V1 cytotox inactive, MCF10A rereplic 3.66µM*, KB-3-1 cytotox inactive and SW480 rerep 8.2µM*.
`CCc1noc(C)c1C(=O)OC(C)C(=O)c1c(C)[nH]c2ccccc12` (centres undefined) gave IL-1B inflam inh -6.1, KB-V1 cytotox inconclusive, MCF10A rereplic -0.8%, KB-3-1 cytotox inactive and SW480 rerep -5.6%.
